Source: PubChem
In the library only some 18% were active in any assay of this set; here they are far more common.
HepG2 viability: counter-screen for TGF-b inhibitors: cytotoxicity in HepG2 cells; AID 588856; actives 0.76% (n = 410,000); HepG2 CAGA-GFP viability, ATP luminescence, 18 h; Potency, µM (top dose mostly 46.1 µM), for inactives: at the highest dose activity change, negative = cytotoxicity, usual class: cytotoxic; note: potency is the fitted concentration of half-maximal effect
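CellTiter-Glo luminescence gave cytotoxicity after 18 hours at 37 degrees C. The cells were HepG2 CAGA-GFP in 1% FBS DMEM, stimulated with 500 pg/mL TGF-beta after compound addition. %Activity was normalised to no-cell wells (complete cell-killing) and DMSO (no toxicity), and curves were fitted and classified.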
IL1B secr inh: blocks inflammasome-driven IL-1 beta release; AID 743279; THP-1 LPS/ATP IL-1B secretion, AlphaLISA, 16 h; active compounds read low; actives 4.7% (n = 360,000); activity change, % at 57.5 µM; in the data active = activity change below about -50%; inconclusive = mostly about -30% to -49%; note: % is set by controls: 0 for no effect and ±100 for the full control effect
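THP-1 cells pretreated 1 hr with compounds (up to 57.5 uM final), then stimulated with LPS (250 ng/mL final) plus ATP (1.25 mM final); secreted IL-1B measured by AlphaLISA after 16 hr, decreased signal indicating inhibition.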
TDP1 block: TDP1 (human) enzyme inhibition. Q9NUW8. recombinant TDP1, AlphaScreen DNA substrate cleavage. Potency, µM (doses to about 130 µM), without a hit: top-dose activity change, negative = inhibition, actives largely listed as inhibitors. actives 0.28% (n = 350,000). AID 485290; note: potency is the fitted concentration of half-maximal effect; % is set by controls: 0 for no effect and ±100 for the full control effect; nearly all actives have a fitted effect of over 40% in size
Target sequence (Q9NUW8 whole entry, looked up): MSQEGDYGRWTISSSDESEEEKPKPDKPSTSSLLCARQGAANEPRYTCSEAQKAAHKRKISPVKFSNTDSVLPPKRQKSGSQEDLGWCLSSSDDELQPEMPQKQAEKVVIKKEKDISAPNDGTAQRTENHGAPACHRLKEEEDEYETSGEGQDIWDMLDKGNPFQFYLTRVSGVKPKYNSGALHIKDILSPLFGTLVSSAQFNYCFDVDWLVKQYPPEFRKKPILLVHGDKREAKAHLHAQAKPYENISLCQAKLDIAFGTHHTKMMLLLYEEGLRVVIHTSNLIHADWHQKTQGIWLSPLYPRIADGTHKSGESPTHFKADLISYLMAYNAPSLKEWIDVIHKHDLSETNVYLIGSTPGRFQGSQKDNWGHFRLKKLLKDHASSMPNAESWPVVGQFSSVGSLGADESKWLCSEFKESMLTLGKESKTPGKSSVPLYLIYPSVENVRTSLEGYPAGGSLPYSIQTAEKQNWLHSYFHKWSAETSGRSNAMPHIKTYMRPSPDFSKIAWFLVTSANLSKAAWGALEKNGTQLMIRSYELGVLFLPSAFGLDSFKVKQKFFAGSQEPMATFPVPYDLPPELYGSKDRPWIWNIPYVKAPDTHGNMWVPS
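Signal: AlphaScreen proximity between streptavidin donor and anti-FITC acceptor beads on intact substrate. Reaction: Tdp1 1 nM, substrate 15 nM final, 5 min RT after 15 min compound preincubation.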
TGFb SMAD3 inh: inhibitors of TGF-b signaling. HepG2 CAGA-GFP TGF-b/SMAD3 reporter, GFP fluorescence, 18 h; TGF-beta stimulated, 500 pg/mL final. actives 1.2% (n = 410,000). Potency, µM (series often up to 46.1 µM), for the others: at the top dose activity, negative = inhibition, usual class: inhibitors; note: potency is the fitted concentration of half-maximal effect; % is set by controls: 0 for no effect and ±100 for the full control effect; nearly all actives have a fitted effect of over 65% in size
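TGF-beta reporter screen: HEPG2 CAGA-GFP, 1% FBS, 500 pg/mL TGF-beta final, 18 h; per-cell GFP summed per well; curves fitted and categorized by class.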
DT40 TDP1 CPT: DT40-hTDP1 cell growth loss with CPT; AID 686979; chicken DT40 Tdp1-/-;hTDP1 cells + 20 nM CPT, ATP luminescence, 48 h; actives 12% (n = 420,000); Potency, µM (doses to about 46.2 µM), for the others: at the highest dose activity change, negative = growth inhibition, usual class: inhibitors; note: potency is the fitted concentration of half-maximal effect; % is set by controls: 0 for no effect and ±100 for the full control effect; nearly all actives have a fitted effect of over 55% in size
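Chicken DT40 Tdp1-/- cells complemented with human TDP1, 400 cells/well, exposed to compounds plus 20 nM camptothecin for at least 48 h at 37 C; viability read as ATP content by CellTiter-Glo luminescence.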
TDP1 cell noCPT: qHTS for Inhibitors of human tyrosyl-DNA phosphodiesterase 1 (TDP1): qHTS in cells in absence of CPT. DT40 Tdp1-/- hTDP1 cells, no CPT, ATP luminescence, 48 h. actives 15% (n = 420,000). AID 686978, 2013. Potency, µM (titrated, usually from 46.2 µM), without a hit: top-dose activity change, negative = growth inhibition, usual class: inhibitors; note: potency is the fitted concentration of half-maximal effect; % is set by controls: 0 for no effect and ±100 for the full control effect; nearly all actives have a fitted effect of over 55% in size
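Growth kinetics read by CellTiter-Glo luminescence after ≥48 hr at 37 °C. Cells: DT40 Tdp1-/- stably carrying human TDP1, 400 per well, compound exposure in the absence of CPT (DMSO vehicle).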
Active calls of the source: *; [ ] = dose if it differs, or a comment. Unless noted, calls come from the whole dose curve; as a rule, active = well fitted curve in the direction sought with a large enough effect; inconclusive = small, poorly fitted or top-dose-only effect, or another doubt; inactive = no such curve, though single readings can be large; an effect the other way counts as inactive or inconclusive.

For CCCN1C(=O)/C(=C/c2ccco2)SC1=Nc1ccc(OC)cc1 the results were HepG2 viability 8%, IL1B secr inh -14, TDP1 block 11%, TGFb SMAD3 inh -18%, DT40 TDP1 CPT -23% and TDP1 cell noCPT inconclusive.
CCn1nc(C(=O)Nc2ccc(Cl)c(S(=O)(=O)N3CCOCC3)c2)c2ccccc2c1=O was read as HepG2 viability -4%, IL1B secr inh 16, TDP1 block 1%, TGFb SMAD3 inh 4%, DT40 TDP1 CPT inconclusive and TDP1 cell noCPT 16µM*.
`NC(=O)c1nsc(C(=O)N(Cc2ccco2)C(C(=O)NCc2ccccc2)c2ccc(O)cc2)c1N` (centres undefined) gave HepG2 viability 9%, IL1B secr inh -4, TDP1 block 3%, TGFb SMAD3 inh 3%, DT40 TDP1 CPT inconclusive and TDP1 cell noCPT 12µM*.
COc1cc(CNc2nc(C)c([N+](=O)[O-])c(C)c2C#N)cc(OC)c1OC was read as HepG2 viability 2%, IL1B secr inh 39, TDP1 block 0%, TGFb SMAD3 inh -2%, DT40 TDP1 CPT 21µM* and TDP1 cell noCPT 18µM*.
For O=S(=O)(c1ccc(NC(=S)NCCC(c2ccccc2)c2ccccc2)cc1)N1CCOCC1 the results were HepG2 viability -21%, IL1B secr inh -16, TDP1 block 8%, TGFb SMAD3 inh inconclusive, DT40 TDP1 CPT 21µM* and TDP1 cell noCPT 23µM*.
`COc1ccc(S(=O)(=O)NCc2ccccn2)cc1C` gave HepG2 viability -1%, IL1B secr inh -24, TGFb SMAD3 inh -9%, DT40 TDP1 CPT -3% and TDP1 cell noCPT 2%.
For Cc1ccc(OCCn2c(C3CC(=O)N(Cc4ccccc4)C3)nc3ccccc32)cc1 (centres undefined) the results were HepG2 viability -16%, IL1B secr inh -22, TDP1 block 7%, TGFb SMAD3 inh inconclusive, DT40 TDP1 CPT inconclusive and TDP1 cell noCPT 15µM*.
For CC1CC(C)CN(C(=O)c2cc(-c3ccncc3)nc3ccccc23)C1 (centres undefined) the results were HepG2 viability -27%, IL1B secr inh -4, TGFb SMAD3 inh -4%, DT40 TDP1 CPT inconclusive and TDP1 cell noCPT inconclusive.
`S=c1[nH]nc(-c2ccc(Cl)cc2)n1CCCN1CCOCC1` gave HepG2 viability -9%, IL1B secr inh -2, TDP1 block 5%, TGFb SMAD3 inh -5%, DT40 TDP1 CPT -2% and TDP1 cell noCPT 5%.
Screening Cc1ccc2nc(N3CCN(S(=O)(=O)c4ccc5c(c4)OCCO5)CC3)c(C#N)cc2c1 returned HepG2 viability -1%, IL1B secr inh 9, TDP1 block -7%, TGFb SMAD3 inh -5%, DT40 TDP1 CPT 11µM* and TDP1 cell noCPT inconclusive.
`CC(C)C[C@H](NC(=O)[C@H](Cc1ccccc1)NC(=O)c1cnccn1)B(O)O` gave DT40 TDP1 CPT 0.0042µM* and TDP1 cell noCPT 0.0075µM*.
Screening O=C(Nc1ccc(C(=O)N2CCOCC2)cc1)c1cc(-c2cccnc2)nc2ccc(Cl)cc12 returned HepG2 viability -9%, IL1B secr inh inconclusive, TDP1 block -3%, TGFb SMAD3 inh -8%, DT40 TDP1 CPT 1.8µM* and TDP1 cell noCPT 2.1µM*.
For CCCCC[C@H](O)/C=C/[C@H]1C(=O)C=C[C@@H]1C/C=C\CCCC(=O)O the results were TDP1 block 7%, DT40 TDP1 CPT 12%[4.12 µM] and TDP1 cell noCPT 14%[4.12 µM].
For O=C1c2ccccc2C(c2nnnn2-c2ccc3c(c2)OCCO3)N1Cc1cccnc1 (centres undefined) the results were IL1B secr inh 23, DT40 TDP1 CPT -30% and TDP1 cell noCPT inconclusive.
Screening CCOC(=O)C1CCN(C(=O)c2ccc3c(c2)NC(=O)/C(=C\c2ccc(C)cc2)S3)CC1 returned HepG2 viability -19%, IL1B secr inh 0, TDP1 block 5%, TGFb SMAD3 inh -30%, DT40 TDP1 CPT inconclusive and TDP1 cell noCPT inconclusive.
`O=C(NOCC1CC1)c1ccc(F)c(F)c1Nc1ccc(I)cc1Cl` gave DT40 TDP1 CPT inconclusive and TDP1 cell noCPT 15µM*.
Screening C#Cc1cccc(C(=O)NCc2nc(-c3ccccc3NC(=O)C3CCCO3)oc2C)c1 (centres undefined) returned DT40 TDP1 CPT 3%[9.04 µM] and TDP1 cell noCPT -8%.
`Cc1c(C2=CCN(S(=O)(=O)c3cccc(Cl)c3)CC2)c2ccccc2n1CC(=O)N1CCCC1` gave HepG2 viability -31%, TDP1 block 6%, TGFb SMAD3 inh inconclusive, DT40 TDP1 CPT inconclusive and TDP1 cell noCPT inconclusive.
`CCN(CC)c1ccc(NC(=O)c2sc3nc(-c4ccccc4)cn3c2C)cc1` gave HepG2 viability -15%, TDP1 block 10%, TGFb SMAD3 inh inconclusive, DT40 TDP1 CPT 3.7µM* and TDP1 cell noCPT 5.2µM*.
S=c1[nH]nc(-c2ccncc2)n1/N=C/C(Cl)=C\c1ccccc1 was read as HepG2 viability -34%, IL1B secr inh -63*, TGFb SMAD3 inh inconclusive, DT40 TDP1 CPT 13µM* and TDP1 cell noCPT 8.2µM*.
For COc1ccc(C2Nc3cc(OC)ccc3-n3cccc32)cc1 (centres undefined) the results were HepG2 viability -19%, IL1B secr inh inconclusive, TGFb SMAD3 inh 3%, DT40 TDP1 CPT 23µM* and TDP1 cell noCPT 23µM*.
Screening COc1cc(/C=N/NC(=O)c2c(C)nc3ccc(Cl)cn23)cc(OC)c1OC returned HepG2 viability -7%, IL1B secr inh 190, TGFb SMAD3 inh 12%, DT40 TDP1 CPT inconclusive and TDP1 cell noCPT inconclusive.
For Oc1ccc(/C=C/c2cnccn2)cc1 the results were HepG2 viability -11%, IL1B secr inh 17, TDP1 block -5%, TGFb SMAD3 inh 7%, DT40 TDP1 CPT inconclusive and TDP1 cell noCPT inconclusive.
